This is part of a sample that, as a whole, favours compounds with a hit. Of some 83,000 tested, about 20% had one in any assay.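 Interpretation: 100, growth as untreated; towards 0, rising growth inhibition; 0, no net growth; 0 to -100, cell death. Compounds scoring below 10 were considered active.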 Activity calls are given as the source filed them.

The first experiment has as its system SK-MEL-2 melanoma. The experiment is described as follows: NCI-60 one-dose screen, 48 h (100 = growth as untreated, 0 = no growth, -100 = all killed). The note with it: 10 µM unless noted.
For `CC/C(=C(/c1ccc(Cl)cc1)c1ccc(OCCN2CCCC2)cc1)c1ccc(OC)cc1`, the growth was 105% (inactive).

As to `Nc1ncnc2c1N=C(c1ccc(Cl)cc1)CC(c1ccc3c(c1)OCO3)N2` (stereo not given), the growth is 52% (inactive).

Consider `N=C(N)c1ccc(-c2ccc(-c3ccc(F)cc3)o2)o1`, for which the growth was 35.6% (inactive).

On to `CCCCC(=O)c1ccco1`, for which the growth is 98.6% (inactive).

For the compound `C/C(=C(/c1ccc(Cl)cc1)c1ccc(OCCN2CCCC2)cc1)c1ccc(Cl)cc1`, the growth was 93.9% (inactive).

With `COC(=O)c1c2c(c[n+]([O-])c1C)C(=O)C(NCc1ccccc1)=CC2=O`, the growth is -44.4% (active).

As for `Fc1ccc(-c2nn(-c3ccccc3)cc2-c2nc3ccccc3o2)cc1`, the growth is 125% (inactive).

Consider `COc1ccc2c3c([nH]c2c1)C(=O)c1nc(C)ccc1C3=O`, for which the growth was 66.7% (inactive).

`CCN(C(=O)N1CCN(c2cc3c(cc2F)c(=O)c(C(=O)O)cn3C2CC2)CC1)c1nc(-c2ccc(Cl)cc2)cs1`: the growth was 9.44% (active).

As to `CCCNC(=O)Oc1ccc(/C(=C(/C)Cc2ccc(OC)cc2)c2ccc(OCCCN(C)C)cc2)cc1`, the growth is 96.5% (inactive).

Regarding `CC(=O)OCc1nc(C#N)c(N(C)C)o1`, the growth is 88.8% (inactive).

Turning to `Cn1ccnc1C(=O)C(=O)Nc1ccc(CC(=O)Nc2ccccc2)cc1`, the growth was 123% (inactive).

With `O=C(CN1C(=O)CCC1=O)Nc1ncc(Cc2ccc(F)cc2)s1`, the growth is 100% (inactive).

In the case of `CNc1nc(S(=O)c2ccc(C#N)cc2)nc2ccccc12` (stereo not given), the growth was 105% (inactive).

Regarding `Cn1c(-c2ccc(Br)cc2)c(O)c(=O)c2c(F)cccc21`, the growth is 87.1% (inactive).

Consider `CCN(CC)CCCN1C(=O)c2c(c(C)c3c(oc4cc(O)ccc43)c2C)C1=O`, for which the growth is 98% (inactive).

For the compound `Cn1ccc2c3c(ccc21)CC3=O`, the growth is 126% (inactive).

For `O=C1N[C@@H]2NC(=[N+]3CCOCC3)N[C@@H]2N1`, the growth is 118% (inactive).

For the compound `CCCCCOc1ccc(C(=O)/C(Br)=C/C(=O)O)cc1`, the growth is 95.2% (inactive).

Turning to `O=C(/C=C/c1ccccc1)c1cccc(OCCCOc2cccc(C(=O)/C=C/c3ccccc3)c2)c1`, the growth was 101% (inactive).

Turning to `O=C(Cc1ccccc1)Nc1nc(O)c(/C=C2\C(=O)C=Cc3ccccc32)s1`, the growth is 110% (inactive).

Consider `Nc1c(C(=O)Nc2ccncc2)sc2nc3c(cc12)CCCCCC3`, for which the growth is 94.2% (inactive).

Regarding `COc1ccc(C(=O)Nc2cccc(C3CC(=O)c4c(cc(OC)c(OC)c4OC)O3)c2)cc1` (stereo not given), the growth was -11.9% (active).

Take `O=C(c1cc2ccccc2o1)c1nn(-c2ccccc2)/c(=N/N=Cc2cn(-c3ccccc3)nc2-c2cc3ccccc3oc2=O)s1`: the growth is 100% (inactive).

Turning to `CCCCCCCCCCCCCCCCCCOc1ccccc1CC(=O)NCC[N+]1(C)CCCC1`, the growth is 62.4% (inactive).

Regarding `O=C(CSc1nc(-c2ccccc2)[nH]c1S(=O)(=O)c1ccccc1)NC1CC1`, the growth is 102% (inactive).

For the compound `CC(C)N1CCN(Cc2ccc3c(NNC(=O)c4ccccc4)nc4cc(F)ccc4n23)CC1`, the growth is 59.6% (inactive).

As to `O=S(=O)(NCCCNc1nccc(-c2c(-c3ccc(F)c(O)c3)nc3occn23)n1)c1ccccc1`, the growth is 31.9% (inactive).

In the case of `COc1cc(-c2csc(NC(=O)c3cc(-n4cnc(C)c4)cc(C(F)(F)F)c3)n2)cc(OC)c1OC`, the growth is 67.6% (inactive).

For `COc1cc2c(c(OC)c1OC)CCC(c1cccc(C(=O)Nc3cccc(Br)c3)c1)O2` (stereo not given), the growth is 76.8% (inactive).

As for `Cc1nn(-c2ccccc2)c(Oc2ccccn2)c1-c1nc2ccccc2s1`, the growth was 99.2% (inactive).

For `CSc1nnc(-c2cnn3c2NC(c2ccccc2)C3)n1-c1ccc(C(F)(F)F)cc1` (stereo not given), the growth was 50.2% (inactive).

Regarding `Cc1ccc(-c2cc(-c3ccc(Cl)cc3)nc(NC(=O)c3cccnc3)n2)cc1`, the growth is 109% (inactive).

Take `CC1=C(C(=O)OC(C)C)C(c2ccc3c(c2)OCO3)NC(=S)N1` (stereo not given): the growth was 102% (inactive).

For `CCOC(=O)c1c2c(n3ccc(C)cc13)C(=O)c1ccccc1C2=O`, the growth is 90.2% (inactive).

In the case of `O=S(=O)(NCCNc1cc(-c2c(-c3cccc(O)c3)nc3sccn23)ccn1)c1ccc(C(F)(F)F)cc1`, the growth is 43.9% (inactive).

In the case of `Cc1nc2ncnc(Cl)c2[nH]1`, the growth was 104% (inactive).

Regarding `N#Cc1nn(-c2cc(=O)[nH]c3ccc(Cl)cc23)c(N)c1C#N`, the growth is 116% (inactive).

For the compound `C#COc1cccc(Nc2ncnc3ncc(NC(=O)CCl)cc23)c1`, the growth was 24.5% [6.25 µM] (inactive).

Consider `COC(=O)[C@]1(C)CCC[C@]2(C)[C@H]3C[C@H]4C(C(C)C)=C[C@]3(CC[C@H]21)[C@H]1[C@@H]4[C@@H](OCCC#N)CC[C@@H]1OCCC#N`, for which the growth is 28.8% (inactive).

The subject of the next experiment is EKVX NSCLC. The description is as above. The note with it: 10 µM unless noted.
In the case of `CC/C(=C(/c1ccc(Cl)cc1)c1ccc(OCCN2CCCC2)cc1)c1ccc(OC)cc1`, the growth was 65.1% (inactive).

On to `Nc1ncnc2c1N=C(c1ccc(Cl)cc1)CC(c1ccc3c(c1)OCO3)N2` (stereo not given), for which the growth is 94.6% (inactive).

As for `N=C(N)c1ccc(-c2ccc(-c3ccc(F)cc3)o2)o1`, the growth is 47.5% (inactive).

With `CCCCC(=O)c1ccco1`, the growth was 98.7% (inactive).

With `C/C(=C(/c1ccc(Cl)cc1)c1ccc(OCCN2CCCC2)cc1)c1ccc(Cl)cc1`, the growth is 90.7% (inactive).

Consider `COC(=O)c1c2c(c[n+]([O-])c1C)C(=O)C(NCc1ccccc1)=CC2=O`, for which the growth is -45.1% (active).

For the compound `Fc1ccc(-c2nn(-c3ccccc3)cc2-c2nc3ccccc3o2)cc1`, the growth is 84% (inactive).

On to `COc1ccc2c3c([nH]c2c1)C(=O)c1nc(C)ccc1C3=O`, for which the growth is 53.6% (inactive).

In the case of `CCN(C(=O)N1CCN(c2cc3c(cc2F)c(=O)c(C(=O)O)cn3C2CC2)CC1)c1nc(-c2ccc(Cl)cc2)cs1`, the growth was 16.9% (inactive).

Turning to `CCCNC(=O)Oc1ccc(/C(=C(/C)Cc2ccc(OC)cc2)c2ccc(OCCCN(C)C)cc2)cc1`, the growth is 85.7% (inactive).

For the compound `CC(=O)OCc1nc(C#N)c(N(C)C)o1`, the growth was 90.6% (inactive).

As to `Cn1ccnc1C(=O)C(=O)Nc1ccc(CC(=O)Nc2ccccc2)cc1`, the growth was 102% (inactive).

As for `O=C(CN1C(=O)CCC1=O)Nc1ncc(Cc2ccc(F)cc2)s1`, the growth was 92.6% (inactive).

Regarding `CNc1nc(S(=O)c2ccc(C#N)cc2)nc2ccccc12` (stereo not given), the growth is 82.2% (inactive).

Take `Cn1c(-c2ccc(Br)cc2)c(O)c(=O)c2c(F)cccc21`: the growth was 56% (inactive).

Take `CCN(CC)CCCN1C(=O)c2c(c(C)c3c(oc4cc(O)ccc43)c2C)C1=O`: the growth was 108% (inactive).

As for `Cn1ccc2c3c(ccc21)CC3=O`, the growth is 103% (inactive).

As to `O=C1N[C@@H]2NC(=[N+]3CCOCC3)N[C@@H]2N1`, the growth is 102% (inactive).

In the case of `CCCCCOc1ccc(C(=O)/C(Br)=C/C(=O)O)cc1`, the growth is 103% (inactive).

Turning to `O=C(/C=C/c1ccccc1)c1cccc(OCCCOc2cccc(C(=O)/C=C/c3ccccc3)c2)c1`, the growth is 103% (inactive).

With `O=C(Cc1ccccc1)Nc1nc(O)c(/C=C2\C(=O)C=Cc3ccccc32)s1`, the growth is 95.6% (inactive).

With `Nc1c(C(=O)Nc2ccncc2)sc2nc3c(cc12)CCCCCC3`, the growth is 89.2% (inactive).

`COc1ccc(C(=O)Nc2cccc(C3CC(=O)c4c(cc(OC)c(OC)c4OC)O3)c2)cc1` (stereo not given): the growth is 45% (inactive).

Take `O=C(c1cc2ccccc2o1)c1nn(-c2ccccc2)/c(=N/N=Cc2cn(-c3ccccc3)nc2-c2cc3ccccc3oc2=O)s1`: the growth was 92.7% (inactive).

Take `CCCCCCCCCCCCCCCCCCOc1ccccc1CC(=O)NCC[N+]1(C)CCCC1`: the growth was 92% (inactive).

`O=C(CSc1nc(-c2ccccc2)[nH]c1S(=O)(=O)c1ccccc1)NC1CC1`: the growth was 65.1% (inactive).

For the compound `CC(C)N1CCN(Cc2ccc3c(NNC(=O)c4ccccc4)nc4cc(F)ccc4n23)CC1`, the growth was 18.1% (inactive).

With `O=S(=O)(NCCCNc1nccc(-c2c(-c3ccc(F)c(O)c3)nc3occn23)n1)c1ccccc1`, the growth is 101% (inactive).

For the compound `COc1cc(-c2csc(NC(=O)c3cc(-n4cnc(C)c4)cc(C(F)(F)F)c3)n2)cc(OC)c1OC`, the growth was 69.1% (inactive).

As for `COc1cc2c(c(OC)c1OC)CCC(c1cccc(C(=O)Nc3cccc(Br)c3)c1)O2` (stereo not given), the growth was 50.4% (inactive).

With `Cc1nn(-c2ccccc2)c(Oc2ccccn2)c1-c1nc2ccccc2s1`, the growth is 90.4% (inactive).

On to `CSc1nnc(-c2cnn3c2NC(c2ccccc2)C3)n1-c1ccc(C(F)(F)F)cc1` (stereo not given), for which the growth is 56% (inactive).

In the case of `Cc1ccc(-c2cc(-c3ccc(Cl)cc3)nc(NC(=O)c3cccnc3)n2)cc1`, the growth was 102% (inactive).

With `CC1=C(C(=O)OC(C)C)C(c2ccc3c(c2)OCO3)NC(=S)N1` (stereo not given), the growth was 94.4% (inactive).

With `CCOC(=O)c1c2c(n3ccc(C)cc13)C(=O)c1ccccc1C2=O`, the growth was 91.2% (inactive).

As for `O=S(=O)(NCCNc1cc(-c2c(-c3cccc(O)c3)nc3sccn23)ccn1)c1ccc(C(F)(F)F)cc1`, the growth was 35.7% (inactive).

For the compound `Cc1nc2ncnc(Cl)c2[nH]1`, the growth was 103% (inactive).

For the compound `N#Cc1nn(-c2cc(=O)[nH]c3ccc(Cl)cc23)c(N)c1C#N`, the growth was 94% (inactive).

Regarding `C#COc1cccc(Nc2ncnc3ncc(NC(=O)CCl)cc23)c1`, the growth is 57.1% [6.25 µM] (inactive).

Consider `COC(=O)[C@]1(C)CCC[C@]2(C)[C@H]3C[C@H]4C(C(C)C)=C[C@]3(CC[C@H]21)[C@H]1[C@@H]4[C@@H](OCCC#N)CC[C@@H]1OCCC#N`, for which the growth was 29.9% (inactive).

The values above are taken from PubChem BioAssay (NCI).
